Data published in paper PMC12820563, “FoxP3 forms a head-to-head dimer in vivo and stabilizes its multimerization on adjacent microsatellites”.
Whole data set: some 16,000 sequences, median “rpm ratio (pull-down/input)” near 0.94, cut for the highest 2% near 1.7. The sample as a whole holds a higher share of the highest values than the screen did.

Molecular target: T1, MBP-FoxP1dN (Mus musculus, UniProt P58462 326-579)
T1 sequence: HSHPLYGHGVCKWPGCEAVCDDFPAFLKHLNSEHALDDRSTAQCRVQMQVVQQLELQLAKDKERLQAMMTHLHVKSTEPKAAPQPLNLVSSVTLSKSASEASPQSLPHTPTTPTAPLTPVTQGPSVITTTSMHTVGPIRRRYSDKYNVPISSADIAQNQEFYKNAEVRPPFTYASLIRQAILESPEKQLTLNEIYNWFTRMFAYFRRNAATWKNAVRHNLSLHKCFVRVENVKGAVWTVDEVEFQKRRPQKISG
Assay: PD-seq (MBP pull-down with sequencing); 20 mM Tris-HCl pH 7.5, 100 mM NaCl, 1.5 mM MgCl2, 0.4 uM protein, 0.1 uM dsDNA library, 30 min, room temperature, amylose pull-down; high values mean tight binding
Details: protein: recombinant; tags: His6-MBP; chain copies: 2; dsDNA, one strand shown
Outline: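 Protein and DNA were mixed at 0.4 µM and 0.1 µM and held for 30 min at room temperature in Tris pH 7.5 buffer with NaCl and MgCl2; the protein was a His6-MBP-tagged, N-terminally truncated mouse FoxP3 or FoxP1 fragment from E. coli, and the DNA a Klenow-filled double-stranded degenerate library. Amylose resin captured the complexes, which were washed three times. Binding is read as reads-per-million enrichment of pull-down versus input after Illumina sequencing, with replicates pooled.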

Sequence | binding signal
GATGATTGTTCTCCCAGCTGATGAATTCGGTAAATCGAGTAAACAAATTTTCCTAATCTTTCTGTTCAAGCGCCATCTAC | 1.22 RPM ratio (pull-down/input)
GATGATTGTTCTCCCAGCTGATGAATTCTACCCCTCGAGTAAACAAATTTTCCTAATCTTTCTGTTCAAGCGCCATCTAC | 0.797 RPM ratio (pull-down/input)
GATGATTGTTCTCCCAGCTGATGAATTACGTAAATCGAGTAAACAAATTTTCCTAATCTTTCTGTTCAAGCGCCATCTAC | 1.34 RPM ratio (pull-down/input)
GATGATTGTTCTCCCAGCTGATGAATTACATATATCGAGTAAACAAATTTTCCTAATCTTTCTGTTCAAGCGCCATCTAC | 1.34 RPM ratio (pull-down/input)
GATGATTGTTCTCCCAGCTGATGAATTCGTCTACTCGAGTAAACAAATTTTCCTAATCTTTCTGTTCAAGCGCCATCTAC | 0.938 RPM ratio (pull-down/input)
GATGATTGTTCTCCCAGCTGATGAATTCCTAAAATCGAGTAAACAAATTTTCCTAATCTTTCTGTTCAAGCGCCATCTAC | 0.966 RPM ratio (pull-down/input)
GATGATTGTTCTCCCAGCTGATGAATTTTATAGGTCGAGTAAACAAATTTTCCTAATCTTTCTGTTCAAGCGCCATCTAC | 0.796 RPM ratio (pull-down/input)
GATGATTGTTCTCCCAGCTGATGAATTTATTGTTTCGAGTAAACAAATTTTCCTAATCTTTCTGTTCAAGCGCCATCTAC | 2.09 RPM ratio (pull-down/input)
GATGATTGTTCTCCCAGCTGATGAATTTGTGAGCTCGAGTAAACAAATTTTCCTAATCTTTCTGTTCAAGCGCCATCTAC | 0.999 RPM ratio (pull-down/input)
GATGATTGTTCTCCCAGCTGATGAATTTCTATACTCGAGTAAACAAATTTTCCTAATCTTTCTGTTCAAGCGCCATCTAC | 0.903 RPM ratio (pull-down/input)
GATGATTGTTCTCCCAGCTGATGAATTCATCTTATCGAGTAAACAAATTTTCCTAATCTTTCTGTTCAAGCGCCATCTAC | 0.961 RPM ratio (pull-down/input)
GATGATTGTTCTCCCAGCTGATGAATTTGGGTAATCGAGTAAACAAATTTTCCTAATCTTTCTGTTCAAGCGCCATCTAC | 1.27 RPM ratio (pull-down/input)
GATGATTGTTCTCCCAGCTGATGAATTATCAATATCGAGTAAACAAATTTTCCTAATCTTTCTGTTCAAGCGCCATCTAC | 1.96 RPM ratio (pull-down/input)
GATGATTGTTCTCCCAGCTGATGAATTCTTTTATTCGAGTAAACAAATTTTCCTAATCTTTCTGTTCAAGCGCCATCTAC | 1.13 RPM ratio (pull-down/input)
GATGATTGTTCTCCCAGCTGATGAATTCTTCATCTCGAGTAAACAAATTTTCCTAATCTTTCTGTTCAAGCGCCATCTAC | 0.813 RPM ratio (pull-down/input)
GATGATTGTTCTCCCAGCTGATGAATTGATGACGTCGAGTAAACAAATTTTCCTAATCTTTCTGTTCAAGCGCCATCTAC | 1.06 RPM ratio (pull-down/input)
GATGATTGTTCTCCCAGCTGATGAATTTTAAATTTCGAGTAAACAAATTTTCCTAATCTTTCTGTTCAAGCGCCATCTAC | 0.924 RPM ratio (pull-down/input)
GATGATTGTTCTCCCAGCTGATGAATTTTAATCCTCGAGTAAACAAATTTTCCTAATCTTTCTGTTCAAGCGCCATCTAC | 0.832 RPM ratio (pull-down/input)
GATGATTGTTCTCCCAGCTGATGAATTTTACATATCGAGTAAACAAATTTTCCTAATCTTTCTGTTCAAGCGCCATCTAC | 0.97 RPM ratio (pull-down/input)
GATGATTGTTCTCCCAGCTGATGAATTTATTTCCTCGAGTAAACAAATTTTCCTAATCTTTCTGTTCAAGCGCCATCTAC | 1.3 RPM ratio (pull-down/input)
GATGATTGTTCTCCCAGCTGATGAATTTATTTCATCGAGTAAACAAATTTTCCTAATCTTTCTGTTCAAGCGCCATCTAC | 1.16 RPM ratio (pull-down/input)

Sequence | binding signal
GATGATTGTTCTCCCAGCTGATGAATTAATGCCGTCGAGTAAACAAATTTTCCTAATCTTTCTGTTCAAGCGCCATCTAC | 1.11 RPM ratio (pull-down/input)
GATGATTGTTCTCCCAGCTGATGAATTGTGTATCTCGAGTAAACAAATTTTCCTAATCTTTCTGTTCAAGCGCCATCTAC | 1.67 RPM ratio (pull-down/input)
GATGATTGTTCTCCCAGCTGATGAATTAAAAATGTCGAGTAAACAAATTTTCCTAATCTTTCTGTTCAAGCGCCATCTAC | 0.979 RPM ratio (pull-down/input)
GATGATTGTTCTCCCAGCTGATGAATTACTTCATTCGAGTAAACAAATTTTCCTAATCTTTCTGTTCAAGCGCCATCTAC | 1.11 RPM ratio (pull-down/input)
GATGATTGTTCTCCCAGCTGATGAATTGTTGATTTCGAGTAAACAAATTTTCCTAATCTTTCTGTTCAAGCGCCATCTAC | 2.42 RPM ratio (pull-down/input)
GATGATTGTTCTCCCAGCTGATGAATTTACATAATCGAGTAAACAAATTTTCCTAATCTTTCTGTTCAAGCGCCATCTAC | 1.76 RPM ratio (pull-down/input)
GATGATTGTTCTCCCAGCTGATGAATTTTGAACTTCGAGTAAACAAATTTTCCTAATCTTTCTGTTCAAGCGCCATCTAC | 0.94 RPM ratio (pull-down/input)
GATGATTGTTCTCCCAGCTGATGAATTACCTACCTCGAGTAAACAAATTTTCCTAATCTTTCTGTTCAAGCGCCATCTAC | 0.913 RPM ratio (pull-down/input)
GATGATTGTTCTCCCAGCTGATGAATTAGAAAGTTCGAGTAAACAAATTTTCCTAATCTTTCTGTTCAAGCGCCATCTAC | 0.938 RPM ratio (pull-down/input)
GATGATTGTTCTCCCAGCTGATGAATTCTTTACGTCGAGTAAACAAATTTTCCTAATCTTTCTGTTCAAGCGCCATCTAC | 0.992 RPM ratio (pull-down/input)
GATGATTGTTCTCCCAGCTGATGAATTACAAAAATCGAGTAAACAAATTTTCCTAATCTTTCTGTTCAAGCGCCATCTAC | 1.59 RPM ratio (pull-down/input)
GATGATTGTTCTCCCAGCTGATGAATTAAGGGTTTCGAGTAAACAAATTTTCCTAATCTTTCTGTTCAAGCGCCATCTAC | 0.875 RPM ratio (pull-down/input)
GATGATTGTTCTCCCAGCTGATGAATTCAAGATATCGAGTAAACAAATTTTCCTAATCTTTCTGTTCAAGCGCCATCTAC | 0.908 RPM ratio (pull-down/input)
GATGATTGTTCTCCCAGCTGATGAATTACTACTGTCGAGTAAACAAATTTTCCTAATCTTTCTGTTCAAGCGCCATCTAC | 1.23 RPM ratio (pull-down/input)
GATGATTGTTCTCCCAGCTGATGAATTGATGTGTTCGAGTAAACAAATTTTCCTAATCTTTCTGTTCAAGCGCCATCTAC | 1.5 RPM ratio (pull-down/input)
GATGATTGTTCTCCCAGCTGATGAATTAAAAACATCGAGTAAACAAATTTTCCTAATCTTTCTGTTCAAGCGCCATCTAC | 2.08 RPM ratio (pull-down/input)
GATGATTGTTCTCCCAGCTGATGAATTCTCTTATTCGAGTAAACAAATTTTCCTAATCTTTCTGTTCAAGCGCCATCTAC | 0.995 RPM ratio (pull-down/input)
GATGATTGTTCTCCCAGCTGATGAATTCGTGTTGTCGAGTAAACAAATTTTCCTAATCTTTCTGTTCAAGCGCCATCTAC | 2.52 RPM ratio (pull-down/input)
GATGATTGTTCTCCCAGCTGATGAATTACTGATATCGAGTAAACAAATTTTCCTAATCTTTCTGTTCAAGCGCCATCTAC | 1.18 RPM ratio (pull-down/input)
GATGATTGTTCTCCCAGCTGATGAATTTGCTTTTTCGAGTAAACAAATTTTCCTAATCTTTCTGTTCAAGCGCCATCTAC | 1.21 RPM ratio (pull-down/input)
GATGATTGTTCTCCCAGCTGATGAATTCCGAGATTCGAGTAAACAAATTTTCCTAATCTTTCTGTTCAAGCGCCATCTAC | 0.799 RPM ratio (pull-down/input)

Sequence | binding signal
GATGATTGTTCTCCCAGCTGATGAATTTCTGTAATCGAGTAAACAAATTTTCCTAATCTTTCTGTTCAAGCGCCATCTAC | 1.49 RPM ratio (pull-down/input)
GATGATTGTTCTCCCAGCTGATGAATTGTGTACTTCGAGTAAACAAATTTTCCTAATCTTTCTGTTCAAGCGCCATCTAC | 1.84 RPM ratio (pull-down/input)
GATGATTGTTCTCCCAGCTGATGAATTTTATTTGTCGAGTAAACAAATTTTCCTAATCTTTCTGTTCAAGCGCCATCTAC | 2.45 RPM ratio (pull-down/input)
GATGATTGTTCTCCCAGCTGATGAATTAGTGTAATCGAGTAAACAAATTTTCCTAATCTTTCTGTTCAAGCGCCATCTAC | 1.54 RPM ratio (pull-down/input)
GATGATTGTTCTCCCAGCTGATGAATTGTGTTGGTCGAGTAAACAAATTTTCCTAATCTTTCTGTTCAAGCGCCATCTAC | 1.92 RPM ratio (pull-down/input)
GATGATTGTTCTCCCAGCTGATGAATTCGTCTCTTCGAGTAAACAAATTTTCCTAATCTTTCTGTTCAAGCGCCATCTAC | 0.871 RPM ratio (pull-down/input)
GATGATTGTTCTCCCAGCTGATGAATTATGTAATTCGAGTAAACAAATTTTCCTAATCTTTCTGTTCAAGCGCCATCTAC | 1.31 RPM ratio (pull-down/input)
GATGATTGTTCTCCCAGCTGATGAATTTATTTGATCGAGTAAACAAATTTTCCTAATCTTTCTGTTCAAGCGCCATCTAC | 1.2 RPM ratio (pull-down/input)
GATGATTGTTCTCCCAGCTGATGAATTCGTGTGTTCGAGTAAACAAATTTTCCTAATCTTTCTGTTCAAGCGCCATCTAC | 1.22 RPM ratio (pull-down/input)
GATGATTGTTCTCCCAGCTGATGAATTTGTGTTATCGAGTAAACAAATTTTCCTAATCTTTCTGTTCAAGCGCCATCTAC | 2.08 RPM ratio (pull-down/input)
GATGATTGTTCTCCCAGCTGATGAATTTGTTTCGTCGAGTAAACAAATTTTCCTAATCTTTCTGTTCAAGCGCCATCTAC | 1.3 RPM ratio (pull-down/input)
GATGATTGTTCTCCCAGCTGATGAATTCTTGGTTTCGAGTAAACAAATTTTCCTAATCTTTCTGTTCAAGCGCCATCTAC | 0.962 RPM ratio (pull-down/input)
GATGATTGTTCTCCCAGCTGATGAATTGGTCGCGTCGAGTAAACAAATTTTCCTAATCTTTCTGTTCAAGCGCCATCTAC | 1.03 RPM ratio (pull-down/input)
GATGATTGTTCTCCCAGCTGATGAATTATTGGTATCGAGTAAACAAATTTTCCTAATCTTTCTGTTCAAGCGCCATCTAC | 1.55 RPM ratio (pull-down/input)
GATGATTGTTCTCCCAGCTGATGAATTTTTATTGTCGAGTAAACAAATTTTCCTAATCTTTCTGTTCAAGCGCCATCTAC | 2.51 RPM ratio (pull-down/input)
GATGATTGTTCTCCCAGCTGATGAATTGTTATTATCGAGTAAACAAATTTTCCTAATCTTTCTGTTCAAGCGCCATCTAC | 3.14 RPM ratio (pull-down/input)
GATGATTGTTCTCCCAGCTGATGAATTCTGTTTGTCGAGTAAACAAATTTTCCTAATCTTTCTGTTCAAGCGCCATCTAC | 2.36 RPM ratio (pull-down/input)
GATGATTGTTCTCCCAGCTGATGAATTCAGCACATCGAGTAAACAAATTTTCCTAATCTTTCTGTTCAAGCGCCATCTAC | 0.96 RPM ratio (pull-down/input)
GATGATTGTTCTCCCAGCTGATGAATTAGGTTCATCGAGTAAACAAATTTTCCTAATCTTTCTGTTCAAGCGCCATCTAC | 0.921 RPM ratio (pull-down/input)
GATGATTGTTCTCCCAGCTGATGAATTCCTGTATTCGAGTAAACAAATTTTCCTAATCTTTCTGTTCAAGCGCCATCTAC | 1.3 RPM ratio (pull-down/input)
GATGATTGTTCTCCCAGCTGATGAATTCTGTGGATCGAGTAAACAAATTTTCCTAATCTTTCTGTTCAAGCGCCATCTAC | 0.956 RPM ratio (pull-down/input)
